HP1b chromo inh: blocks HP1-beta chromodomain binding to methylated histone tails; Potency, µM (series often up to 114 µM), usual class: inhibitors; P83916; AlphaScreen HP1-beta / biotin-H3K9me3 peptide binding; 390,000 compounds, 0.56% hits; note: nearly all actives have a fitted effect of over 70% in size
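AlphaScreen: HP1-beta (50 nM) preformed 30 min with biotin-H3(1-18)K9me3 peptide (50 nM) in PBS pH 7.4, 0.01% Tween-20. Compound added for 30 min at RT, then streptavidin donor/nickel chelate acceptor beads (10 ug/mL) for 30 min.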
BAZ2B inh: blocks human BAZ2B; Q9UIF8; AlphaScreen BAZ2B-H3K14Ac peptide displacement; Potency, µM (highest dose often 114 µM), usual class: inhibitors; 360,000 compounds, 4.4% hits; note: nearly all actives have a fitted effect of over 60% in size
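Complex of BAZ2B and biotin-H3K14Ac (50 nM apiece) forms over 30 min at RT, then faces library compounds up to 110 uM for another 30 min; AlphaScreen beads added, 20 min dark incubation, luminescence read.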
G9a inh: blocks human histone lysine methyltransferase G9a; AID 504332; Potency, µM (series often up to 102 µM), hits mostly inhibitors; Q96KQ7; 350,000 compounds, 8.8% hits; G9a H3K9 monomethylation, AlphaScreen, 2 h; note: nearly all actives have a fitted effect of over 75% in size
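Signal arises when biotinylated H3K9 peptide, once monomethylated, bridges streptavidin donor and antibody-captured acceptor beads. Enzyme at 20 nM was preincubated 15 min with test compounds; peptide 500 nM and SAM 20 uM then reacted for 2 h.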
L3MBTL1 inh: inhibitors of human L3MBTL1. Q9Y468. AlphaScreen L3MBTL1–H3K9me1 peptide binding. Potency, µM (series often up to 57.1 µM), hits mostly inhibitors. 230,000 compounds, 0.66% hits; note: nearly all actives have a fitted effect of over 60% in size
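AlphaScreen proximity signal between nickel-chelate acceptor and streptavidin donor beads (final 10 ug/mL) reports binding of 50 nM L3MBTL1 to 75 nM biotin-H3 K9me1 peptide; complex incubated with compounds 30 min at room temperature; cefsulodin titration as control.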
JMJD2A Tudor: blocks the human JMJD2A Tudor domain; 390,000 compounds, 4.4% hits; AlphaScreen JMJD2A-Tudor / H3K4me3 peptide binding; Potency, µM (titrated, usually from 114 µM), usual class: inhibitors; O75164; note: nearly all actives have a fitted effect of over 50% in size
GLS inh: glutaminase GLS (human) inhibition | GLS enzymatic activity, qHTS titration | 410,000 compounds, 0.21% hits | AID 624170 | O94925 | Potency, µM (highest dose often 45.5 µM), hits mostly inhibitors
Target sequence (O94925 whole entry, looked up): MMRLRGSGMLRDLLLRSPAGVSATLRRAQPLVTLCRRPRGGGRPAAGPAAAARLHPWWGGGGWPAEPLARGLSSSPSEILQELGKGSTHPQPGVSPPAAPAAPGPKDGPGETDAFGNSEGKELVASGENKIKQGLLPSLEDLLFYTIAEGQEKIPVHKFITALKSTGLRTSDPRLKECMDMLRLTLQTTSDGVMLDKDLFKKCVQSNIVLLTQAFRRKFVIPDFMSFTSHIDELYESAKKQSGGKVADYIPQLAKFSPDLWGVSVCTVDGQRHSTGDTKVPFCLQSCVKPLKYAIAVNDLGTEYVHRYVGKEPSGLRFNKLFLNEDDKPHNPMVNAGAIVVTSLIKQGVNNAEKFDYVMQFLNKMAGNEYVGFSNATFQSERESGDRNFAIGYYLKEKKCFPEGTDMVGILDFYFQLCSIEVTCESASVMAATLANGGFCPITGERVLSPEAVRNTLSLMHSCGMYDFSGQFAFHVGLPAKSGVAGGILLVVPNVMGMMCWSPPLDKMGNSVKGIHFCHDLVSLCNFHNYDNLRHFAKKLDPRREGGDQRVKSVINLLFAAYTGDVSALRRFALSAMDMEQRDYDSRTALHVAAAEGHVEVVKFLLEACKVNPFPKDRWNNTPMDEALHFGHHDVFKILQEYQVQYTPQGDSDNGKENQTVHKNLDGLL
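Glutamate formation by hKGA was monitored fluorometrically using coupled glutamate oxidase, HRP and Amplex Red. Substrate was added as 1 mM L-glutamine solution; incubation was 30 min at RT after an initial read.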
Hits are given with their value; [ ] = dose if it differs, or a comment. Only some compounds are listed: those with a hit (about 10% of all), similar ones and a draw of the others. Calls come from the whole dose curve; as a rule, active = well fitted curve in the direction sought with a large enough effect; inconclusive = small, poorly fitted or top-dose-only effect, or another doubt; inactive = no such curve, though single readings can be large; an effect the other way counts as inactive or inconclusive.

For COc1ccc(-c2cn(-c3ccc(C)cc3)c(S(=O)(=O)CC(=O)Nc3ccccc3)n2)cc1 the results were HP1b chromo inh inactive, BAZ2B inh inactive, G9a inh inconclusive, JMJD2A Tudor inconclusive and GLS inh inactive.
NC1=CC(=O)C(=O)c2ccccc21 was read as HP1b chromo inh inactive, JMJD2A Tudor inactive and GLS inh inactive.
For Cc1cccc(CNC(=O)Cc2ccc(NC(=O)N3CCCCc4ccccc43)cc2)c1 the results were HP1b chromo inh inactive, BAZ2B inh inactive, G9a inh inactive, JMJD2A Tudor inactive and GLS inh inactive.
`COc1cc(/C=C/C(=O)O[C@H]2CC[C@]34C[C@]35CC[C@]3(C)[C@@H]([C@H](C)CCC=C(C)C)CC[C@@]3(C)C5CCC4C2(C)C)ccc1O` (stereo partly specified) gave GLS inh inactive.
`CCOC(=O)C1=NNC(C(=O)c2ccc(C)cc2)C1c1ccc(OC)cc1` (stereo unspecified) gave HP1b chromo inh inactive, BAZ2B inh inactive, G9a inh 50.1µM, JMJD2A Tudor inactive and GLS inh inactive.
For Cc1cc(C)nc(NS(=O)(=O)c2ccc(NC(=O)CSc3nc(-c4ccccc4)c(C#N)c(=O)[nH]3)cc2)n1 the results were HP1b chromo inh inactive, G9a inh 79.4µM, JMJD2A Tudor inactive and GLS inh inactive.
Screening Cc1cccc(CNC(=O)c2sc3ncnc(N(C)C4CCCCC4)c3c2C)c1 returned HP1b chromo inh inactive, BAZ2B inh inactive, G9a inh inactive, JMJD2A Tudor inactive and GLS inh inactive.
For CCOc1ccc(C(=O)N2CCc3cc(OC)c(OC)cc3C2COc2ccc3c(C)cc(=O)oc3c2)cc1OCC (stereo unspecified) the results were HP1b chromo inh inactive, BAZ2B inh inactive, G9a inh inactive, JMJD2A Tudor inactive and GLS inh inactive.
`O=C(CCc1nc(-c2ccccc2)no1)Nc1cccnc1` gave HP1b chromo inh inactive, BAZ2B inh inactive, G9a inh 56µM, JMJD2A Tudor inactive and GLS inh inactive.
`COc1cc(CN2CCN(Cc3cccc(OC)c3OC)CC2)cc(OC)c1` gave HP1b chromo inh 35µM, BAZ2B inh 18µM, G9a inh 45µM, JMJD2A Tudor 4µM and GLS inh inactive.
N#CC1=C(N)Oc2cc(Nc3ccccc3)ccc2C1c1ccncc1 (stereo unspecified) was read as HP1b chromo inh inactive, BAZ2B inh inconclusive, L3MBTL1 inh inactive, JMJD2A Tudor 79µM and GLS inh inactive.
Cc1ccccc1C(=O)Nc1cccc(C(=O)OCc2cc(=O)n3c(C)csc3n2)c1 was read as HP1b chromo inh inactive, BAZ2B inh inactive, G9a inh inactive, JMJD2A Tudor inactive and GLS inh inactive.
`Cc1c(-c2ccc(Br)cc2)nc2ccccn12` gave HP1b chromo inh inactive, BAZ2B inh inactive, G9a inh 45µM, L3MBTL1 inh inactive, JMJD2A Tudor inactive and GLS inh inactive.
For Cc1cccc(N2CCN(S(=O)(=O)c3cccc4nonc34)CC2)c1C the results were HP1b chromo inh inactive, BAZ2B inh inconclusive, G9a inh 20µM, L3MBTL1 inh inconclusive, JMJD2A Tudor inconclusive and GLS inh inactive.
Screening CCOc1ccc(/C=C/C(=O)c2cc(Br)ccc(=O)c2O)cc1 returned HP1b chromo inh inactive, BAZ2B inh 44.7µM, G9a inh 7.94µM, L3MBTL1 inh inactive, JMJD2A Tudor 50.1µM and GLS inh inactive.
CCOc1ccc(C(=O)Nc2cccc(-c3ccc(N4CCOCC4)nn3)c2)cc1OCC was read as HP1b chromo inh inactive, BAZ2B inh inactive, G9a inh 44.7µM, L3MBTL1 inh inactive, JMJD2A Tudor inactive and GLS inh inactive.
`CC(C)(C)n1nnnc1C(c1ccncc1)N1CCN(c2ccc(O)cc2)CC1` (stereo unspecified) gave HP1b chromo inh inconclusive, BAZ2B inh inactive, G9a inh inconclusive, JMJD2A Tudor 44.7µM and GLS inh inconclusive.

Source: PubChem (National Center for Advancing Translational Sciences (NCATS))
